The record followed here is PubChem BioAssay (NCI).

Common to all, as to assay: NCI-60 one-dose screen, 48 h (100 = growth as untreated, 0 = no growth, -100 = all killed)
Assay [1] relates to K-562 leukemia. The conditions noted are these: 10 µM unless noted.
Assay [2] has as its system MALME-3M melanoma. The conditions noted are these: 10 µM unless noted.
In assay [3] the test system is RXF 393 renal. The conditions noted are these: 10 µM unless noted.
The test system of assay [4] is SF-295 CNS. Conditions: 10 µM unless noted.
For assay [5], the system named is UACC-257 melanoma. The conditions noted are these: 10 µM unless noted.
Assay [6] concerns HCT-15 colon. Conditions: 10 µM.
The subject of assay [7] is UACC-62 melanoma. The conditions noted are these: 10 µM unless noted.
Assay [8] has as its system LOX IMVI melanoma. The conditions noted are these: 10 µM unless noted.
Assay [9] relates to SK-MEL-2 melanoma. The conditions noted are these: 10 µM unless noted.
For assay [10], the system named is TK-10 renal. The conditions noted are these: 10 µM unless noted.
The subject of assay [11] is ACHN renal. The conditions noted are these: 10 µM unless noted.
Assay [12] deals with A498 renal. Conditions: 10 µM unless noted.
Assay [13] concerns HL-60(TB) leukemia. The conditions noted are these: 10 µM unless noted.
Assay [14] deals with MOLT-4 leukemia. The conditions noted are these: 10 µM.
Assay [15] deals with OVCAR-8 ovarian. Conditions: 10 µM unless noted.
Assay [16] has as its system OVCAR-4 ovarian. Conditions: 10 µM unless noted.
The test system of assay [17] is NCI/ADR-RES ovarian. The conditions noted are these: 10 µM unless noted.
The subject of assay [18] is T-47D breast. The conditions noted are these: 10 µM unless noted.
Assay [19] relates to BT-549 breast. Conditions: 10 µM.
The subject of assay [20] is HCC-2998 colon. The conditions noted are these: 10 µM unless noted.

Compounds without any hit were thinned out: in the full panel of roughly 83,000, 20% have a hit.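 The endpoint reported here, percent growth, reads 100 for growth as untreated, 0 for no net growth and -100 for all cells dead.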 A number with no mark means an inactive call. Active and inactive are the calls of the source. How the source made its calls: active means growth percent below 10; inactive means the rest.

`O=c1[nH]c2cc(Cl)ccc2n1C1CCN(CCCC(c2ccc(F)cc2)c2ccc(F)cc2)CC1`: the growth in assay [1] was -59.9% (active); in [2] it was -1.17% (active); in [3], 30.5%; in assay [4], -27.6% (active); in assay [5], -81.4% (active); in [6], -30.3% (active). Further, the growth is 39.7% in assay [7]; -91.9% (active) in assay [8]; 16.8% in assay [9]; 13.1% in [10]; 48.5% in assay [11]; -90.2% (active) in [12]. In addition, the growth was -70.7% (active) in [13]; -28.3% (active) in assay [14]; -56.7% (active) in assay [15]; 56.6% in assay [16]; 51.9% in assay [17]; 41.5% in [18]. For the same compound, the growth in assay [19] was 78.4%; in assay [20] it was -63.4% (active).
As for `CNC(=O)Oc1cccc(N(C)C)c1`, the growth in assay [1] is 102%; in assay [2], 101%; in assay [3], 103%; in assay [4], 99.8%; in assay [5], 93.5%; in assay [6], 103%. The growth in [7] is 100%; in assay [8] it was 96.9%; in [9], 83.4%; in assay [10], 108%; in assay [11], 104%; in [12], 104%. The growth in assay [13] was 103%; in assay [14], 107%; in assay [15], 99.5%; in assay [16] it was 106%; in assay [17] it was 107%; in assay [18], 104%. Moreover, the growth is 94.1% in assay [19] and 111% in [20].
For `CN=C(NN)NN`, the growth in assay [1] was 113%; in assay [2], 103%; in assay [3] it was 109%; in assay [4] it was 102%; in assay [5] it was 109%; in assay [6], 104%. Also, the growth is 116% in assay [7]; 98.1% in [8]; 109% in assay [9]; 125% in assay [10]; 108% in [11]; 92.4% in assay [12]. Moreover, the growth is 119% in [13]; 102% in [14]; 99.3% in assay [15]; 117% in assay [16]; 106% in assay [18]; 106% in [19]. The growth in assay [20] was 103%.
As to `Nc1ccc([N+](=O)[O-])c2c1Oc1ccccc1O2`, the growth was 113% in [1]; 121% in assay [2]; 49.5% in assay [3]; 85.1% in assay [4]; 101% in assay [5]; 87.8% in [6]. Also, the growth was 81.7% in assay [7]; 103% in [8]; 102% in assay [9]; 94.4% in assay [10]; 108% in assay [11]; 72.9% in assay [12]. Further, the growth in [13] is -17.4% (active); in assay [14] it was 79.7%; in assay [15], 92.9%; in assay [16] it was 94.5%; in assay [17], 99.4%; in assay [18], 72.7%. The growth was 87% in assay [19] and 108% in assay [20].
In the case of `c1cnc2c(c1)ccc1ncccc12`, the growth is 99.8% in [1]; 118% in assay [2]; 115% in assay [4]; 96.6% in assay [5]; 110% in assay [6]; 94.6% in assay [7]. Also, the growth in assay [8] is 106%; in assay [10] it was 114%; in [11] it was 90.7%; in assay [12], 207%; in assay [13], 93.6%; in assay [14], 100%. The growth in assay [15] is 94.4%; in assay [16], 109%; in assay [17], 78.4%; in [18], 111%; in assay [19], 106%; in assay [20] it was 119%.
Consider `O=C(O)CC(Br)C(=O)CBr` (stereo not drawn), for which the growth in [1] is 105%; in assay [2], 103%; in [3], 109%; in [4] it was 98.2%; in [5], 102%; in assay [6], 93.5%. In addition, the growth is 102% in assay [7]; 86.6% in assay [8]; 98.9% in assay [10]; 99% in assay [11]; 104% in assay [12]; 105% in assay [13]. Further, the growth is 103% in assay [14]; 99.4% in assay [15]; 97.2% in [16]; 111% in assay [17]; 103% in assay [18]; 98.2% in assay [19]. The growth in [20] is 116%.
As for `C[As](=O)(O)c1ccc(C(=O)O)cc1`, the growth was 122% in assay [1]; 112% in assay [2]; 95.9% in [3]; 99.8% in assay [4]; 102% in assay [5]; 99.2% in assay [6]. Besides, the growth in assay [7] is 101%; in assay [8], 115%; in assay [9] it was 99.9%; in [10], 107%; in assay [11], 114%; in assay [12], 96.3%. In addition, the growth was 102% in assay [13]; 110% in assay [14]; 101% in assay [15]; 113% in assay [16]; 108% in [17]; 110% in assay [18]. The growth in assay [19] was 117%; in assay [20], 116%.
For the compound `C[C@@H]1CC[C@@H]2[C@@H]1[C@H](OC(=O)/C=C/C1CCCCC1)[C@]1(C3CCCCC3)C[C@@H](OC(=O)CO)[C@@]2(C)O1`, the growth in assay [1] is 44.1%; in [2], 78.8%; in [3], 13.3%; in assay [4] it was 72.7%; in assay [5], 61.7%; in [6], 48.4%. In addition, the growth is 69.5% in [7]; 73.7% in [9]; 81.7% in [10]; 14.9% in assay [11]; -83.3% (active) in [12]; 8.36% (active) in assay [13]. Further, the growth in assay [15] was 23%; in assay [16], 61.1%; in assay [17] it was 12.2%; in [19], 0.314% (active); in [20], 49.5%.
